About 11,000 (3.1%) of roughly 360,000 compounds were called active. Another 2% or so got no clear call; they are omitted. The sample holds actives, similar compounds and a random draw of the others, so the mix is not that of the screen. No stated cut-off is given here; in the data, active means fluorescence intensity above about 16000; inconclusive means no clear call, values can overlap the other calls; inactive means below that.
Assay: counter-screen for toxin protease inhibitors: compound fluorescence, primary screen, artefact control for toxin protease inhibitor project, biochemical, multiplex microsphere, HTS (AID 624483)
Settings: compound autofluorescence counterscreen, microsphere flow cytometry; active compounds read high

Row | Compound | fluorescence intensity
1 | O=C(NC(=S)Nc1cccc(-c2ccc(CO)o2)c1)c1cccs1 | 4550 (inactive)
2 | Cc1cn([C@H]2C[C@H](O)[C@@H](/C=C/C(=O)NCCCc3ccccc3)O2)c(=O)[nH]c1=O | 4330 (inactive)
3 | CCOc1cc2[nH]c(=S)n(CCCN3CCCC3=O)c(=O)c2cc1OCC | 5800 (inactive)
4 | CCc1cc(=O)oc2cc(C)cc(OCC(=O)N3CCC[C@@H]3C(=O)O)c12 | 5750 (inactive)
5 | O=C(Nc1ccccc1-c1ccccc1)c1cccs1 | 4880 (inactive)
6 | C[C@H](NC(=O)CC[C@H]1O[C@@H](n2ccc(=O)[nH]c2=O)[C@H](O)[C@@H]1O)c1cccc2ccccc12 | 5050 (inactive)
7 | CCn1c(SCC(=O)Nc2sc(C)c(C)c2C#N)nnc1C1CC1 | 4370 (inactive)
8 | COC(=O)c1ccc2nc(-c3ccc(OC)c(OC)c3)c(Cc3ccccc3)n2c1 | 4370 (inactive)
9 | CCCCc1ccc(S(=O)(=O)NC(=O)C2(C)CCN2C(=O)c2c(C)noc2C)cc1 (centres undefined) | 2860 (inactive)
10 | CNC(=S)NNC(=O)c1cccn(Cc2ccccc2)c1=O | 4620 (inactive)
11 | Fc1cccc(Cc2c(-c3cccc(Cl)c3)nc3ccc(Br)cn23)c1 | 19700 (active)
12 | CN(C)c1cccc(NC(=O)c2ccc(-c3ccc(F)c(F)c3)c3ccoc23)c1 | 3910 (inactive)
13 | COc1ccc(OC)c(C(=O)c2ccc(C(=O)N3CCN(Cc4csc(C)n4)CC3)cc2)c1 | 4240 (inactive)
14 | CNC(=O)c1ccsc1NC(=O)c1ccc(S(=O)(=O)N2CCOCC2)cc1 | 2470 (inactive)
15 | CC1(C)CC(=O)C/C(=N\NC(=O)c2cccs2)C1 | 2600 (inactive)
16 | O=C1[C@@H](c2ccccc2)[C@@H](c2ccccc2)N1c1cccnc1 | 3340 (inactive)
17 | COc1ccc(C(=O)NC2(C(F)(F)F)NC(=O)N(CCCc3ccccc3)C2=O)c(OC)c1OC (centres undefined) | 8270 (inactive)
18 | COc1ccc(C(=O)Nc2c(N)nc(SCC(=O)N3CCC(C)CC3)[nH]c2=O)cc1OC | 4500 (inactive)
19 | O=C(NCCCN1CCCCCC1)c1ccc(N2CCCC2=O)cc1 | 3260 (inactive)
20 | Clc1ccccc1Nc1nc(NCc2cccs2)nc2ccsc12 | 2970 (inactive)
21 | O=C(c1cc2ccccc2o1)N1CCN(S(=O)(=O)c2ccc(Cl)s2)CC1 | 3540 (inactive)
22 | Cc1cccc(Nc2ccccc2C(=O)NCc2ccco2)c1C | 3190 (inactive)
23 | CCN(CC)C(=O)c1ccc(NC(=O)c2cc(-n3cnnc3)ccc2Cl)cc1 | 23800 (active)
24 | Cc1cc(N2C(=O)c3ccc(C(=O)NCc4ccccc4)cc3C2=O)no1 | 17400 (active)

Row | Compound | fluorescence intensity
25 | OCCC#Cc1ccc(N2C(c3ccsc3)=Cc3ccc(F)cc3C2c2c[nH]c3ccccc23)cc1 (centres undefined) | 4910 (inactive)
26 | COc1ccc(-c2cc3ccc(OCc4nn[nH]n4)cc3oc2=O)cc1 | 24000 (active)
27 | Nc1ccccc1-c1nc2ccncc2[nH]1 | 3770 (inactive)
28 | CN(c1cccc(NC(=O)c2ccc(CN3CCc4ccccc4C3)cc2)c1)S(C)(=O)=O | 3600 (inactive)
29 | CCCS(=O)(=O)NC(=O)C1(C)CCCN(C(=O)c2cc(C)on2)C1 (centres undefined) | 3970 (inactive)
30 | COCCCn1c(SCC(=O)Nc2ccccc2)nnc1-c1ccncc1 | 3490 (inactive)
31 | O=c1c2ccccc2ncn1/N=C/c1ccccc1 | 3940 (inactive)
32 | Cc1cc(OCC(=O)N2CCN(c3ncccn3)CC2)ccc1Cl | 4880 (inactive)
33 | Cc1ccc(S(=O)(=O)N2CCN(C(=O)Cn3c(=O)cnc4ccccc43)CC2)c(C)c1 | 5660 (inactive)
34 | O=C1c2cccnc2C(Nc2ccc(S(=O)(=O)N3CCCCCC3)cc2)N1Cc1ccccc1 (centres undefined) | 21600 (active)
35 | Cc1ccc(-c2nc3ccc(Br)cn3c2Cc2ccccc2C(F)(F)F)cc1 | 5850 (inactive)
36 | O=C(CSc1nc2ccccc2o1)N1c2ccccc2Sc2ccc(Cl)cc21 | 22300 (active)
37 | O=C(Nc1ccccc1N1CCN(C(=O)c2ccccc2)CC1)c1ccc2c(c1)OCO2 | 23400 (active)
38 | CCN(CC)c1ccc(NC(=O)CN2C(=O)NC3(CCc4ccccc43)C2=O)cc1 (centres undefined) | 8580 (inactive)
39 | Cc1noc(C)c1C(=O)Nc1ccccn1 | 22800 (active)
40 | COCCCNC(=O)c1cccc2c(-c3ccc(O)c(OC)c3)coc12 | 3660 (inactive)
41 | O=C(CN1CCOCC1)Nc1ccccc1 | 4280 (inactive)
42 | COc1cc(/C=C(/NC(=O)c2ccccc2)C(=O)Nc2cccc(O)c2)c([N+](=O)[O-])cc1OC | 11300 (inactive)
43 | CCC1(C)Cc2c(sc3[nH]c(=S)n(Cc4ccccc4)c(=O)c23)CO1 (centres undefined) | 2880 (inactive)
44 | O=S(=O)(NCCc1ccccc1)c1ccccc1 | 3470 (inactive)
45 | CCN1CCN(C2CCCCC2NS(=O)(=O)c2ccc(Cl)cc2)CC1 (centres undefined) | 5580 (inactive)
46 | CC1CCN(S(=O)(=O)c2ccc(S(=O)(=O)NCc3ccco3)cc2)CC1 | 6420 (inactive)
47 | CC(C)C[C@H]1CNC(=S)N1C[C@H]1CCCN1C[C@H](Cc1ccc(O)cc1)N1C[C@H](Cc2ccc(O)cc2)N(CC2CCCCC2)C1=S | 6520 (inactive)
48 | CSc1ncnc2c1ncn2CCCNCC1CCCCC1 | 3580 (inactive)

Row | Compound | fluorescence intensity
49 | COc1ccc(Nc2nc(-c3ccccc3)cs2)cc1 | 23300 (active)
50 | Cc1ccccc1CN1CCN(C(=O)c2cccc(F)c2)CC1 | 2980 (inactive)
51 | CC1CCCCC1NC(=O)CCS(=O)(=O)c1cccc2nonc12 (centres undefined) | 4530 (inactive)
52 | CCSc1nc(-c2ccc(OC)cc2)cc(-c2ccc(OC)cc2)c1C#N | 9530 (inactive)
53 | CCN(c1ccccc1)S(=O)(=O)c1cc(C(=O)NCc2ccccn2)ccc1C | 6330 (inactive)
54 | CCOc1c(Nc2cccc(Cl)c2)c(=O)c1=O | 4070 (inactive)
55 | COC(=O)[C@@]1(Cc2ccc(F)cc2)[C@H]2c3cc(C(=O)N4CCCC4)n(C[C@H](O)CO)c3C[C@H]2CN1C(=O)c1ccccc1 | 4320 (inactive)
56 | Cc1ccc(Oc2ccc3c(c2)C(=O)N(c2cccc4cccnc24)C3=O)cc1 | 21000 (active)
57 | CS(=O)(=O)N(CC(=O)Nc1ccc(Cl)c(Cl)c1)C1CCCCC1 | 21700 (active)
58 | Cc1cc(C(=O)OCC(=O)Nc2ccc(F)c(F)c2)c(C)o1 | 21600 (active)
59 | Cc1ccc(SCC(=O)NC(=O)NCc2ccco2)c(C)c1 | 19200 (active)
60 | CCCOc1ccc(F)cc1-c1cc(C(=O)Nc2ccc(F)c(Cl)c2)[nH]n1 | 3800 (inactive)
61 | COc1ccc(NC(=O)c2oc3ccc(S(=O)(=O)N4CCOCC4)cc3c2C)cc1 | 4190 (inactive)
62 | O=S(=O)(NC1CCCCC1)c1ccc(F)c2ccccc12 | 17400 (active)
63 | O=C(C=CC(=O)Nc1ccc(F)cc1F)Nc1ccc(F)cc1F | 6040 (inactive)
64 | C=CCNC(=O)CC12CC3CC(C1)CC(CC(=O)NCC=C)(C3)C2 | 4730 (inactive)
65 | CC(=O)N(c1ccc2oc(=O)sc2c1)S(=O)(=O)c1ccc(C)cc1 | 3830 (inactive)
66 | O=c1[nH][nH]c2c1[C@H](c1ccc(Cl)cc1)O[C@H](CCc1ccccc1)C2 | 5920 (inactive)
67 | N#Cc1ccc(-c2nc3c(Cl)cc(C(F)(F)F)cn3c2Cc2ccccc2C(F)(F)F)cc1 | 5560 (inactive)
68 | CC1(C(=O)NS(=O)(=O)c2ccc3ccccc3c2)CCN1C(=O)C1(c2ccc(Cl)cc2)CCC1 (centres undefined) | 3400 (inactive)
69 | O=C(COc1ccc(-c2ccccc2)cc1)NN=C1CCCC1 | 4340 (inactive)
70 | CCCC(C)C(=O)NCc1ccncc1 (centres undefined) | 2180 (inactive)
71 | COCCn1c(SCC(=O)c2[nH]c(C)c(C(C)=O)c2C)nc2ccccc2c1=O | 3120 (inactive)
72 | COC(=O)c1ccc(OCC(=O)NC(C)(C)C)cc1 | 2670 (inactive)

Row | Compound | fluorescence intensity
73 | CN1C(=O)CC(N2CCN(c3ccccn3)CC2)C1=O (centres undefined) | 20700 (active)
74 | COc1ccccc1NC(=O)CSc1nc2sc(C)c(C)c2c(=O)n1Cc1ccco1 | 22300 (active)
75 | Cc1cc(C(=O)OCC(=O)Nc2ccccc2Cl)c(C)o1 | 8500 (inactive)
76 | CC(=O)Nc1cc(-c2ccccc2N(C)C)cn2c(-c3ccc(F)c(Cl)c3)cnc12 | 3420 (inactive)
77 | COC(=O)c1[nH]c2ccccc2c1NS(=O)(=O)c1ccc(OC)cc1OC | 20900 (active)
78 | O=C(NCC(c1cccs1)N1CCOCC1)c1cc(-c2ccccn2)nc2ccccc12 (centres undefined) | 4740 (inactive)
79 | COc1cccc(NC(=O)N2CCCC2C(=O)NC2CCCCC2)c1 (centres undefined) | 6160 (inactive)
80 | CC1CCN(Cc2nc(-c3ccc(Cl)cc3)no2)CC1 | 6270 (inactive)
81 | CCOC(=O)[C@H]1[C@H]2COc3ccc(Cl)cc3[C@@H]2N2C(=O)c3cc(C)ccc3NC(=O)[C@@]12C | 3320 (inactive)
82 | Cc1cccc(-n2c(N)c(C(=O)N3CCN(C)CC3)sc2=S)c1 | 2920 (inactive)
83 | CC1(C)CC(CC(=O)O)C(=O)O1 (centres undefined) | 4100 (inactive)
84 | Cc1ccccc1NC(=O)CSc1ccc2nnc(-c3ccccn3)n2n1 | 6840 (inactive)
85 | NC(Cc1ccc(F)cc1)c1csc(Nc2nncc3ccccc23)n1 (centres undefined) | 3900 (inactive)
86 | COCCNC(=O)c1cc2c(Br)ccc(Br)c2nc1N | 4280 (inactive)
87 | O=S1(=O)CC(N2CCC(Cc3ccccc3)CC2)CN1Cc1ccccc1 (centres undefined) | 6300 (inactive)
88 | CCCn1nc(C(=O)N2CCCc3ccccc32)c2ccccc2c1=O | 4370 (inactive)
89 | COC(=O)c1nc(NC(=O)c2ccccc2)n[nH]1 | 19900 (active)
90 | CCCC1=Nc2cc(C(=O)NCc3ccco3)ccc2Sc2ccccc21 | 7310 (inactive)
91 | O=C(NCc1ccc(F)cc1)c1cc(C2CCCCN2C(=O)c2ccccn2)on1 (centres undefined) | 4420 (inactive)
92 | Nc1c(-c2ccccc2)nnn1Cc1ccccc1 | 5560 (inactive)
93 | COc1ccc(C(=O)CSc2nnc(COc3ccccc3)n2Cc2ccco2)cc1 | 23900 (active)
94 | COc1ccc(C2CC(c3cccc(OC)c3)=NN2c2ccc(S(N)(=O)=O)cc2)cc1 (centres undefined) | 3270 (inactive)

— PubChem BioAssay AID624483 (NMMLSC, 2012)
